Screening results from PubChem BioAssay.
The list is not random: actives were taken first. Their share in the collection is about 2.9%.
Rango-impB inh: inhibitors of Rango-importin beta complex formation. Q14974. Rango CFP/YFP FRET sensor + importin beta, 45 min. Potency, µM (series often up to 92.2 µM), without a hit: at the highest dose inhibition of complex formation. 0.031% of 340,000 active. AID 540263;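 further: potency means the concentration at half of the fitted maximal effect; 0% = DMSO wells and 100% = buffer wells lacking importin beta; nearly all actives have a fitted effect of over 15% in size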
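FRET biosensor Rango (snurportin 1 IBB between N-terminal EYFP and C-terminal Cerulean), 50 nM in PBS/1 mM DTT/0.02% Tween-20/0.1% BSA, preincubated 5 min RT with compound; 0.125 microM importin beta added, 45 min RT, CFP/YFP FRET ratio read.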
DRD3 agonist: activates the human D3 dopamine receptor; P35462; D3R DiscoveRx beta-arrestin cells, luminescence, 90 min; max activation, %; 0.58% of 410,000 active; AID 652048; in the data active means max activation above about 30%; further: 0% is about no effect
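Cells at 1500/well, incubated overnight, then treated with pinned compounds (dopamine as control) for 90 min at 37 degrees C. DiscoveRx reagent added for 30 - 60 minutes at room temperature; luminescence read.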
D3 antag: blocks the human D3 dopamine receptor; P35462; D3R cells, DiscoveRx beta-arrestin luminescence, antagonist mode; active compounds read low; max response, negative = inhibition, %; 2.5% of 360,000 active; in the data active means max response below about -50%; inconclusive means no clear call, values can overlap the other calls; further: on the % scale 0 is the no-effect control and ±100 the full control effect
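Cells expressing the human receptor were seeded at 1500 cells/well, incubated overnight at 37 degrees C in 5% CO2, then exposed to library compounds with dopamine controls for 90 minutes at 37 degrees C before luminescent detection.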
Rango dissoc inh: inhibitors of RanGTP-induced Rango-importin beta complex dissociation | Biochemical FRET Rango-importin beta, RanGTP-induced dissociation | Potency, µM (highest dose often 46.1 µM), inactives show at the top dose activity change, negative = inhibition | 0.071% of 340,000 active | AID 540253; further: potency means the concentration at half of the fitted maximal effect; % of control where 0% means no effect; nearly all actives have a fitted effect of over 45% in size
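Rango (0.1 uM)–importin beta (0.25 uM) complex; RanGTP-RCC1 trigger; 45 min RT; CFP/YFP FRET read.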
PTAP TSG101 blk: blocks PTAP/TSG101 interaction to inhibit HIV-1 budding | Fluorescence polarization, FITC-PTAP peptide / Tsg101 binding | Potency, µM (titrated, usually from 115 µM), for the others: at the highest dose activity change, negative = inhibition, hits mostly inhibitors | 340,000 tested, under 10 active; active means well fitted inhibition curve with a large enough effect in the main read-out, with a control signal flat, not every such curve was filed as active; inconclusive means small, poorly fitted or top-dose-only effect, or effect the other way, or a change in a side signal; inactive means no such curve, though single readings can be large or run the other way; further: potency means the concentration at half of the fitted maximal effect; % of control where 0% means no effect
Target sequence (Q99816 whole entry, looked up): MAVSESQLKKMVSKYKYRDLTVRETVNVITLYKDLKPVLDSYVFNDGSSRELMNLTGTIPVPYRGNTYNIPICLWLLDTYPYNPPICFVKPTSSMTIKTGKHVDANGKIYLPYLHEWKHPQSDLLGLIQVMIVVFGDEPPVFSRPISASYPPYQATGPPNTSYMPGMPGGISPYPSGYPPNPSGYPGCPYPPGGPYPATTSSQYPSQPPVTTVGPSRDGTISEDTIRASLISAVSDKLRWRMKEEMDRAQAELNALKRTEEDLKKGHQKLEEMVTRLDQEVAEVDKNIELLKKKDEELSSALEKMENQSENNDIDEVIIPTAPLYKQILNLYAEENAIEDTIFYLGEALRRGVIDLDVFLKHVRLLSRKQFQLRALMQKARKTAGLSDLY
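Compounds were pin-transferred onto Tsg101 binding domain (10 uM final) in HEPES pH 7.5 buffer, then FITC-PTAP peptide was added at 50 nM final. After 20 min at RT, polarization reported peptide displacement across a qHTS concentration series.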
Mm-Cpn inhibitor: inhibitors of Methanococcus maripaludis chaperonin TRiC (MmCpn). purified Mm-Cpn ATPase, ADP Transcreener TR-FRET. Potency, µM (series often up to 76.9 µM), without a hit: at the highest dose activity, negative = inhibition, actives largely listed as inhibitors. 0.031% of 330,000 active; active means well fitted inhibition curve with a large enough effect; inconclusive means small, poorly fitted or top-dose-only effect; further: potency means the concentration at half of the fitted maximal effect; on the % scale 0 is the no-effect control and ±100 the full control effect; nearly all actives have a fitted effect of over 80% in size
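Purified archaeal Mm-CPN (25nM final) preincubated 10 min at 37degC with compound, then 10uM ATP for 30 min at 37degC; ADP measured by HTRF Transcreener TR-FRET; buffer 30 mM TRIS pH 7.4, 100mM KCl, 5mM MgCl2, 1mM DTT.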
* marks the source's active call; other numbers are inactive results; ? = inconclusive; / = no result shown; [ ] = remark or other dose. Unless noted, the call rests on the fitted dose curve.

SMILES	Rango-impB inh	DRD3 agonist	D3 antag	Rango dissoc inh	PTAP TSG101 blk	Mm-Cpn inhibitor
CN1CCN(c2ccc(CNC(=O)C3Cc4c(-c5cccc(F)c5)ccnc4O3)cc2)CC1 (stereo unspecified)	/	-13	-56*	/	/	/
Cc1ccc(Cl)cc1NC(=O)CN1C=NS(=O)(=O)c2ccccc21	/	-28	/	/	/	/
O=S1(=O)CC(N2CCC(Cc3ccccc3)CC2)CN1C1CCCCC1 (stereo unspecified)	/	-9	-78*	/	/	/
CSC1=C(C#N)C(=O)NC(c2ccccc2O)S1 (stereo unspecified)	4%	-5	-7	6%	0%	2%
CCOc1cccc(/C=N/NC(=S)Nc2cc(S(=O)(=O)N3CCOCC3)ccc2N2CCOCC2)c1O	?	3	7	3.7µM*	1%	-6%
CCN(CC)CCCNC(=O)CC1Sc2ccccc2NC1=O (stereo unspecified)	2%	-1	-51*	2%	-4%	0%
Cc1ccc(S(=O)(=O)Nc2cccc(NC(=O)CN3CCCCC3)c2)cc1	-1%	-10	-15	-9%	-5%	3%
CCOC(=O)N1CCN(C(=O)CSc2ccc3nnc(-c4cccnc4)n3n2)CC1	0%	-23	-98*	-11%	-6%	1%
CN(CC(=O)Nc1cccc(C#N)c1)Cc1ccc(Cl)cc1	1%	-18	-74*	12%	-2%	1%
COc1ccc(/C=N/Nc2ncccc2[N+](=O)[O-])c(OC)c1	-1%	-3	-54*	17%	-1%	1%
O=C(Cn1c2[n+](c3ccc(C(F)(F)F)cc31)CCCCC2)c1cccc([N+](=O)[O-])c1	5%	-12	-89*	-15%	-4%	1%
COC(=O)[C@@H](NC(=O)Nc1cccc(Br)c1)C(C)C	-6%	-15	-19	?	-13%	2%
O=C(CCn1c(=O)oc2ccccc21)N1CCN(c2ccccc2F)CC1	-4%	31*	-9	-6%	-5%	-1%
COc1ccc(-n2nnnc2C(C2CC2)N2CCN(C/C=C/c3ccccc3)CC2)cc1 (stereo unspecified)	/	-3	-81*	/	/	/
Cc1ccc(S(=O)(=O)N2CCOCC2)cc1NC(=O)CNCc1ccccc1Cl	1%	35*	-15	-15%	-2%	1%
Cc1cc(C)c2nc(N3C(=O)C(O)=C(C(=O)c4ccco4)C3c3ccc(O)cc3)sc2c1 (stereo unspecified)	?	-13	-1	26µM*	-6%	1%
C=CCOc1c(Cl)cc(CNc2ccc(N(C)C)cc2)cc1OC	5%	2	-22	-8%	-1%	16µM*
O=C(CCN1C(=O)c2cccc3cccc(c23)C1=O)NCc1ccco1	2%	34*	-13	-1%	-7%	1%
COc1ccc(/C=C/C(=O)c2ccc3c(c2)OCCO3)cc1[N+](=O)[O-]	0%	-1	-51*	-2%	-4%	0%
O=C1C2CCCN2C(=O)N1CCCN1CCN(c2cccc(Cl)c2)CC1 (stereo unspecified)	-1%	-13	-50*	13%	-1%	-3%
Cc1cc2oc(C(=O)N(Cc3ccc(N(C)C)cc3)CC3CCCO3)c(C)c2cc1Cl (stereo unspecified)	/	6	/	/	/	/
O=C(CSc1ncc2c(n1)-c1ccccc1N(Cc1ccc(F)cc1)S2(=O)=O)c1ccc(Cl)cc1	/	10	/	/	/	/
Cc1cc(C)cc(N2C(=O)N(c3ccccc3C)C3CS(=O)(=O)CC32)c1 (stereo unspecified)	-1%	2	7	-3%	-4%	-1%
COc1ccc(-n2nc(C(=O)NCc3ccc(F)cc3Cl)c3c4ccccc4n(C)c3c2=O)cc1Cl	/	-9	/	/	/	/
Cc1ccc(CN2CCCC(C(=O)N3CCCC3)C2)cc1 (stereo unspecified)	0%	-1	-8	-5%	-6%	?
SMILES	Rango-impB inh	DRD3 agonist	D3 antag	Rango dissoc inh	PTAP TSG101 blk	Mm-Cpn inhibitor
CCOc1ccc(C(=O)NC2CC3CCCC(C2)N3Cc2ccccc2)cc1 (stereo unspecified)	0%	-9	-54*	9%	-1%	0%
CCOC(=O)c1ccc(-c2c(-c3ccccc3OC)sc3cc4c(cc23)OCO4)cc1F	-2%	-17	-1	10%	-6%	?
CN1CCN(CCC(=O)N/N=C/c2cc([N+](=O)[O-])ccc2O)CC1	4%	-24	-79*	-1%	0%	0%
Cc1ccc(C)c(N2CCN(CCCNC(=O)Cn3cc4c(n3)CCC(C)C4)CC2)c1 (stereo unspecified)	-3%	-11	-60*	5%	-2%	-1%
CCc1cc2c(cc3c(=O)n(CC(=O)NC(C)c4ccccc4)ncn32)s1 (stereo unspecified)	/	11	/	/	/	/
c1ccc2c(c1)CC(N1CCCCC1)c1ccccc1S2 (stereo unspecified)	-3%	-3	-1	1%	0%	/
CC(=O)N1c2c(cc(Br)cc2S(=O)(=O)NCc2ccc(C)cc2)CC1C (stereo unspecified)	-2%	-17	?	-1%	0%	-1%
CC1CCN(CC(C)OC(=O)c2ccc3c(c2)OCCO3)CC1 (stereo unspecified)	0%	-14	-75*	-1%	-8%	-1%
COc1ccccc1OCC(=O)NCC1(N(C)C)CCCCC1	/	1	/	/	/	/
C=CCOc1cccc(C2/C(=C(/O)c3ccc(Cl)cc3)C(=O)C(=O)N2CCN2CCOCC2)c1 (stereo unspecified)	-2%	0	-56*	3%	-4%	0%
Cc1ccc(CNC(=O)CN2CCN(Cc3ccc(F)cc3Cl)C2=O)cc1	/	-1	/	/	/	/
COc1cccc(C(C(=O)NC2CCCC2)N(C(=O)c2ccco2)c2ccccc2F)c1OC (stereo unspecified)	-1%	-6	10	6%	0%	1%
c1ccc(C2=NNC(c3ccccn3)=NN2)nc1	?	-6	-3	-18%	-8%	0%
Nc1sc(-c2ccccc2)cc1C(=O)N1CCNCC1	/	-21	-54*	/	/	/
CCOC(=O)C(=CNc1ccc2c(c1)CCN2C(C)=O)C(=O)OCC	0%	32*	126	-5%	-3%	-2%
CN(C(=O)c1ccc(NC(=O)Cc2ccc(NC(=O)C3CCCN(C(=O)C4CCCC4)C3)cc2)cc1)C1CC1 (stereo unspecified)	-5%	-2	-18	-3%	-1%	1%
